Experimental data as given in PubChem BioAssay (NCATS).
Records with an inconclusive call do not appear. Entries that show only a call come without a potency. Active and inactive are the calls of the source. Calls follow the shape of the dose curve; as a rule, active = well fitted inhibition curve with a large enough effect; inconclusive = small, poorly fitted or top-dose-only effect; inactive = flat fitted curve, though single readings scatter.

target: Voltage-gated inwardly rectifying potassium channel KCNH2 (Homo sapiens) (UniProt Q12809); assay: qHTS Assay for Small Molecule Inhibitors of the Human hERG Channel Activity (AID 588834); details: U2OS BacMam hERG, FluxOR thallium flux fluorescence; series mostly up to 46.1 µM;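 also: lower thallium flux fluorescence means stronger hERG block; nearly all actives have a fitted effect of over 50% in size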
Sequence (Q12809 whole entry, looked up): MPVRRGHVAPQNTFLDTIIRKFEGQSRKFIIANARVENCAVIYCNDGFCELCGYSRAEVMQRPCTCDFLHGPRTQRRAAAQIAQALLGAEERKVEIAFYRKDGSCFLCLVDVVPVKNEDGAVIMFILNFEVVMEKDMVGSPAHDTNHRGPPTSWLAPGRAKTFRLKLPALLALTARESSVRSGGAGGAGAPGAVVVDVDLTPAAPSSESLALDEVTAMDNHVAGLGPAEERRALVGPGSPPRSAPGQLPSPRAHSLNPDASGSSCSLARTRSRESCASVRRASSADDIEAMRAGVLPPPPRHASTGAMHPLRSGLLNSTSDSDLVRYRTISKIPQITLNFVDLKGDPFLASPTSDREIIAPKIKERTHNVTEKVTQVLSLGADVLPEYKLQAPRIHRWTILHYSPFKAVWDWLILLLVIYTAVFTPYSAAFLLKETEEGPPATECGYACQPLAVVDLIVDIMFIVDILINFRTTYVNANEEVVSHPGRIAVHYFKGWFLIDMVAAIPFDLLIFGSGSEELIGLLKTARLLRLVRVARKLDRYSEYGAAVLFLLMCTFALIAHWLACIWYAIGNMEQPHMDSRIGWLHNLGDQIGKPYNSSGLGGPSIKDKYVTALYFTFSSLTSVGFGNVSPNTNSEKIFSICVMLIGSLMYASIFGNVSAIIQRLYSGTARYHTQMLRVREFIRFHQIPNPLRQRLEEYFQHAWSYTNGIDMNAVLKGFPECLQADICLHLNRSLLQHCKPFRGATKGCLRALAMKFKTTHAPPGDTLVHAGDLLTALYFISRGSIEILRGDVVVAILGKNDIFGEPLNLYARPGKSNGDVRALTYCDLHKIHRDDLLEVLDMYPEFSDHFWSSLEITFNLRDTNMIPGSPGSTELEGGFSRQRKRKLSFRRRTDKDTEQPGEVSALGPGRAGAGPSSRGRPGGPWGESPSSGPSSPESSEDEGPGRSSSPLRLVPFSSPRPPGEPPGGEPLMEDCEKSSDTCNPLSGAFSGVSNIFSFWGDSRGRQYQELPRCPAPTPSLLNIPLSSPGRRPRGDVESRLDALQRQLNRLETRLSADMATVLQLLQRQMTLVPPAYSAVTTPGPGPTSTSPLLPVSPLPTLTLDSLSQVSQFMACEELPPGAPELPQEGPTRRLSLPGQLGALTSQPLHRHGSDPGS
Outline: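 Step 1: BacMam hERG transduction of U2OS, 4 hrs RT. Step 2: overnight 37 °C, plate 2000 cells/well, 4 hr. Step 3: FluxOR load, compound 10 min, stimulate, read fluorescence.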
Potency is read from the fitted curve at half-maximal effect.

SMILES | Potency
COC(=O)c1cccnc1 | inactive
CC[C@]12CCCN3CCc4c(n(c5ccccc45)[C@@](O)(C(=O)OC)C1)[C@@H]32 | 0.398 µM (active)
CC(=O)N[C@@H](CC(C)C)C(=O)O | inactive
COc1ccc(Cc2cnc(N)nc2N)cc1OC | inactive
CNCc1ccccc1 | inactive
C[N+](C)(C)CC(O)CC(=O)[O-] (centres undefined) | inactive
Cn1c([N+](=O)[O-])cnc1COC(N)=O | inactive
NC(=O)NC1NC(=O)NC1=O (centres undefined) | inactive
CC(C)CCCC(C)CCCC(C)CCCCC(C)CCCC(C)CCCC(C)C (centres undefined) | inactive
CC1CCc2cc(F)cc3c(=O)c(C(=O)O)cn1c23 (centres undefined) | inactive
CC(=O)N(CC(O)CO)c1c(I)c(C(=O)NCC(O)CO)c(I)c(C(=O)NCC(O)CO)c1I (centres undefined) | inactive
Nc1ncnc2c1ncn2[C@@H]1O[C@H](COP(=O)(O)O)[C@@H](O)[C@H]1O | inactive
Cc1ccc(S(=O)(=O)NC(=O)NC2CCCCC2)cc1 | inactive
C=CCSCC1Nc2cc(Cl)c(S(N)(=O)=O)cc2S(=O)(=O)N1 (centres undefined) | inactive
CCc1cccc(CC)c1NC(=O)CN(CC(=O)O)CC(=O)O | inactive
CCCCCC(C)N (centres undefined) | inactive
CCN(CC)CCOC(=O)C(c1ccccc1)c1ccccc1 | 2 µM (active)
CC(=O)OC[C@H]1O[C@@](COC(C)=O)(O[C@H]2O[C@H](COC(C)=O)[C@@H](OC(C)=O)[C@H](OC(C)=O)[C@H]2OC(C)=O)[C@@H](OC(C)=O)[C@@H]1OC(C)=O | inactive
O=c1[nH]c2cc(C(F)(F)F)c(N3CCOCC3)cc2n(CP(=O)(O)O)c1=O | inactive
